Compound activity deposited in PubChem by National Center for Advancing Translational Sciences (NCATS).
In the library only some 11% were active in any assay of this set; here they are far more common.
AMA1 RON2 block = qHTS for Inhibitors of AMA1-RON; Towards Development of Antimalarial Drug Lead: Primary Screen; AlphaScreen AMA1-biotinylated RON2 peptide binding; Potency, µM (titrated, usually from 58.2 µM), for the others: at the top dose activity change, negative = inhibition, usual class: inhibitors; 0.2% of 360,000 active; AID 720542, 2013;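 further: 0% = vehicle wells and -100% = peptide control; nearly all actives have a fitted effect of over 45% in size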
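AMA1 (3D7) with his tag at 25 nM final met compounds first, then biotinylated RON2 peptide at 25 nM; detection used donor plus acceptor beads, 10 µg/mL apiece, read by AlphaScreen after 30 min at room temperature.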
Pf growth 96h = Primary qHTS for delayed death inhibitors of the malarial parasite plastid, 96 hour incubation. P. falciparum luciferase reporter growth, 96 h. Potency, µM (series often up to 28.7 µM), for the others: top-dose activity change, negative = inhibition, hits mostly inhibitors. 6.9% of 320,000 active. AID 504834, 2011
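Cell-based qHTS: luciferase-tagged P. falciparum in erythrocytes (2% hematocrit, 0.05% parasitemia final) incubated with compounds for 96 hours, 37 C, 5% CO2; luciferase detection reagent then added and luminescence measured.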
HCV inhibitor = qHTS Assay for Inhibitors of Hepatitis C Virus (HCV). Huh7.5.1 HCVcc-Cre infection, luciferase reporter, 44 h. Potency, µM (highest dose often 41.8 µM), without a hit: at the highest dose activity change, negative = inhibition, actives largely listed as inhibitors. 3.4% of 340,000 active. AID 651820, 2012
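Cells (1,000/well) were plated 4 h before compound, then infected with HCVcc-Cre virus (~0.5 moi). After 44 h further culture, infection was read as luciferase luminescence following a 15 min substrate incubation at room temperature.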
Pf growth 48h = Primary qHTS for delayed death inhibitors of the malarial parasite plastid, 48 hour incubation | Potency, µM (titrated, usually from 28.7 µM), for inactives: at the highest dose activity change, negative = inhibition, actives largely listed as inhibitors | P. falciparum luciferase growth in erythrocytes, 48 h | 5.9% of 310,000 active
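In quantitative HTS format, infected erythrocytes bearing luciferase-reporter parasites were treated for a single generation at 37 C. Luminescence after adding detection reagent served as the growth measure.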
AmpC no deterg = qHTS Inhibitors of AmpC Beta-Lactamase (assay without detergent); AmpC nitrocefin hydrolysis, absorbance 480 nm, 0.0001% Triton; Potency, µM (series often up to 57.1 µM), without a hit: top-dose activity change, negative = inhibition, most hits filed as inhibitors; 0.52% of 330,000 active; AID 485341, 2010;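 further: plate controls were no compound for no effect and no enzyme for full effect; nearly all actives have a fitted effect of over 20% in size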
Target sequence (P00811 whole entry, looked up): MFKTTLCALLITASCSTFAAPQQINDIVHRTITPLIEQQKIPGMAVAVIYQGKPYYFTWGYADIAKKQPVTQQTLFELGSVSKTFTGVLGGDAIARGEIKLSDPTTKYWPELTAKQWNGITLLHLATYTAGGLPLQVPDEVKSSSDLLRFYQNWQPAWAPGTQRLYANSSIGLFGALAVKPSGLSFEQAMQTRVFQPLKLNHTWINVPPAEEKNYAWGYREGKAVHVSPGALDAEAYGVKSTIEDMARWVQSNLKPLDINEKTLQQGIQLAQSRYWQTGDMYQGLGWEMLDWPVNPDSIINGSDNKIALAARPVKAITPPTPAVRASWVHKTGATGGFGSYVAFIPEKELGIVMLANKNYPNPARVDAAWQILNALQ
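20 mM phosphate pH 7.0 + 0.01% (detergent screen) or 0.0001% Triton X-100; 5.3 nM AmpC reagent; cpd preinc 15 min RT; nitrocefin (800 uM stock) to start; A480 q20 s × 4 min; Activity was normalised to no-enzyme and no-compound control wells.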
AmpC inh detg = qHTS Inhibitors of AmpC Beta-Lactamase (assay with detergent); Potency, µM (titrated, usually from 114 µM), inactives show top-dose activity change, negative = inhibition, most hits filed as inhibitors; 0.041% of 370,000 active; AID 485294, 2010; P00811; AmpC hydrolysis of nitrocefin, absorbance 480 nm, 0.01% Triton;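 further: 0% = no-compound wells and -100% = no-enzyme wells; nearly all actives have a fitted effect of over 25% in size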
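AmpC (5.3 nM in the dispensed reagent) in 20 mM phosphate pH 7.0 with 0.01% (detergent screen) or 0.0001% Triton X-100 was preincubated with compounds for 15 min at room temperature. Nitrocefin was then added from an 800 uM solution, and hydrolysis was followed at 480 nm.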
Active calls of the source: *; ? = inconclusive; . = no result shown; [ ] = dose if it differs, or a comment. The call rests on the fitted dose curve; in most records, active means well fitted curve in the direction sought with a large enough effect; inconclusive means small, poorly fitted or top-dose-only effect, or another doubt; inactive means no such curve, though single readings can be large; an effect the other way counts as inactive or inconclusive. Unless noted, on the % scale 0 is the no-effect control and ±100 the full control effect; potency means the concentration at half of the fitted maximal effect.

SMILES | AMA1 RON2 block | Pf growth 96h | HCV inhibitor | Pf growth 48h | AmpC no deterg | AmpC inh detg
CCOC(=O)C1CCCN(C2=NC(=O)/C(=C/c3ccc(N(C)C)cc3)S2)C1 (stereo unspecified) | -21.6% | 26.0% | -15.6% | 6.57µM* | 43.3% | -0.4%
C(=C\c1ccccn1)/c1ccccn1 | 12.2% | 130.0% | -17.9% | 120.9% | -15.5% | 5.0%
Cc1ccnc(NS(=O)(=O)c2ccc(NC(=O)c3ccc(S(=O)(=O)N4CC(C)OC(C)C4)cc3)cc2)n1 (stereo unspecified) | -5.5%[11.6 µM] | -43.8% | 8.7% | ? | 31.6µM* | -3.2%
O=C(c1ccc(C#CC2(O)CCCCC2)cc1)N1CCN(Cc2ccccc2)CC1 | -0.6% | 10.4µM* | 3.5% | ? | 136.4% | -10.0%
CCN(CC)S(=O)(=O)c1ccc(-c2nnc(SCC(=O)N3CCOCC3)o2)cc1 | -3.2% | 8.28µM* | 12.8% | ? | 36.7% | -14.3%
COCCCn1c(=N)c(C(=O)NC2CCCC2)cc2c(=O)n3cccc(C)c3nc21 | . | . | . | . | . | -9.7%
CCOC(=O)C(Cc1c[nH]c2ccccc12)NC(=O)COc1ccc(Cl)c(C)c1 (stereo unspecified) | . | . | . | . | . | -4.2%
CCOC1(c2ccccc2)CC1C(=O)N/N=C/c1cccc([N+](=O)[O-])c1 (stereo unspecified) | -8.5% | ? | 11.2µM* | ? | 5.9% | 4.6%
N#Cc1c(Nc2ccccc2)c(C=NCCN2CCOCC2)c[nH]c1=O | 9.5% | 9.28µM* | -3.0% | 4.1% | -14.1% | -13.6%
O=C(NC(=S)N1CCCCC1)c1csc([N+](=O)[O-])c1 | 38.5% | 5.22µM* | -3.2% | 14.7µM* | -10.5% | 0.1%
O=C(Nc1cccc(C(F)(F)F)c1)c1ccc2c(c1)nnn2C1CCCC1 | . | . | . | . | . | -4.9%
O=C(Nc1ccc(Oc2ccc(Cl)cc2)c(Cl)c1)c1cc(I)cc(I)c1O | -8.4% | ? | 31.6µM* | ? | ? | ?
Cc1ccc(COC(=O)c2ccc(-c3nnn(Cc4ccc(C)cc4)n3)cc2)cc1 | . | . | . | . | . | -1.4%
CCOc1ccc(NC(=O)c2ccccc2NC(=O)CN(C)CC(=O)Nc2ccc(C)cc2)cc1 | 3.3% | ? | -14.3% | 10.4µM* | 57.4% | -10.8%
COc1ccc(OC)c(C(=O)Cn2c3[n+](c4ccc(C(F)(F)F)cc42)CCCCC3)c1 | 3.8% | 0.522µM* | 20.0% | ? | 1.5%[2.29 µM] | -2.9%
COc1ccc(OC)c(/C=N/NC(=O)c2[nH]ncc2Br)c1 | 47.3% | 54.5% | 7.8% | 45.4% | -21.7% | 2.7%
CC(=O)c1ccc(N2C(=O)N(Cc3ccc(F)cc3)c3ccccc3S2(=O)=O)cc1 | . | . | . | . | . | 0.1%
CCN(CC)S(=O)(=O)c1ccc(-c2nnc(SCC(=O)Nc3nc(C)cs3)o2)cc1 | 7.6% | -54.0% | -2.2% | . | -2.2% | -10.3%
COc1ccc(NC(C)C(=O)Nc2ccc(C(C)(C)C)cc2)cc1Cl (stereo unspecified) | ? | . | ? | ? | -19.9% | 1.5%
CC(=O)N1CCc2cc(S(=O)(=O)NC(CC(C)C)C(=O)Nc3cc(C(=O)O)ccc3C)ccc21 (stereo unspecified) | 18.5% | 0.294µM* | 6.2% | 1.5% | -15.8% | -9.3%
O=C(O)c1cc(S(=O)(=O)N2CCN(S(=O)(=O)c3ccccc3)CC2)ccc1Cl | 0.3% | -5.5% | 17.4% | . | -2.4% | ?
COc1ccc(C)cc1NS(=O)(=O)c1ccc2oc(=O)c3ncn(C)c3c2c1 | . | . | . | . | . | 24.0%
COc1cccc(C(=O)c2cn(CC(=O)NCc3ccccc3Cl)c3nc(C)ccc3c2=O)c1 | . | . | . | . | . | 0.5%
Cc1cc(C)c2oc(-c3cccc(NC(=O)COc4ccc([N+](=O)[O-])cc4)c3)nc2c1 | . | . | . | . | . | 0.6%
CC(=O)N1C=Cc2c(c(C)c3c([nH]c4ccccc43)c2C)C1 | . | -7.3% | . | 1.85µM* | 33.2% | 1.5%
SMILES | AMA1 RON2 block | Pf growth 96h | HCV inhibitor | Pf growth 48h | AmpC no deterg | AmpC inh detg
CCn1cc(C(=O)NCc2ccncc2)c(=O)c2cc(F)c(N3CCN(C(=O)c4ccco4)CC3)cc21 | 18.1% | 10.4µM* | ? | 6.57µM* | 123.6% | -7.7%
COc1c(C)c2c(c(O)c1CC=C(C)CCC(=O)OCCN1CCOCC1)C(=O)OC2 | . | -19.8% | . | 9.53µM* | . | .
COc1cccc(C(=O)C[n+]2ccccc2/C=N/O)c1 | ? | -21.4% | -0.5% | 0.0% | -12.9% | -1.0%
O=C(Nc1ccc(-c2noc(-c3ccccc3F)n2)cc1)c1cccs1 | -1.4%[2.32 µM] | 9.28µM* | -18.8% | 16.3% | -14.8% | ?
COc1ccc(C2NN=C(c3c[nH]c4ccccc34)C2O)cc1 (stereo unspecified) | -0.8% | ? | 11.2µM* | ? | -26.6% | 5.4%
CN1C2CCC1/C(=C\c1ccccc1)C(=O)/C2=C\c1ccccc1 | -17.6% | ? | 12.6µM* | 1.04µM* | -13.8% | 1.0%
CCC(C)Sc1ccc([C@H]2N[C@@](CC(C)C)(C(=O)OC)[C@H]3C(=O)N(CC)C(=O)[C@@H]23)cc1 (stereo partly specified) | -2.5% | ? | -13.5% | 9.28µM* | 35.4% | 0.8%
CC1CC1C(=O)Nc1ccc(-c2ccccc2)cc1 (stereo unspecified) | -9.6% | 13.1µM* | ? | -12.1% | 8.5% | -3.8%
Cc1ccc(Cl)cc1N1CCN(C(=O)C2CCN(S(=O)(=O)c3cnc[nH]3)CC2)CC1 | 18.2% | 2.62µM* | 4.0% | -6.4% | 76.4% | 9.6%
CCc1nc2sc3ccccc3c(=O)c2c(=O)n1CCOC | -2.3% | 0.3% | -4.9% | 3.8% | -8.6% | -0.9%
O=C(Cn1c(=O)n2nc(-c3ccccc3)nc2c2ccccc21)Nc1ccccc1C(F)(F)F | . | . | . | . | . | 0.8%
O=C(CSc1nccc(=O)[nH]1)NCc1ccc2c(c1)OCO2 | 0.1% | -12.5% | 26.2% | 38.2% | -40.5% | -9.2%
Cc1ccc(N2CCN(Cc3nnc(-c4ccccc4F)o3)CC2)c(C)c1 | . | . | . | . | . | -0.6%
Clc1ccc(Nc2ncnc3ccc(Br)cc23)cc1 | -14.1% | 4.15µM* | ? | 7.38µM* | -43.3% | 1.8%
O=C(c1cc2ccccc2cc1O)N1CCN(c2cccc(Cl)c2)CC1 | -5.9% | 11.7µM* | 5.0% | ? | -33.4% | -11.0%
